# Sampled rows, rich in hits. Any-hit rate of the full collection: about 19%.
# DT40 TDP1 no CPT: qHTS for Inhibitors of human tyrosyl-DNA phosphodiesterase 1 (TDP1): qHTS in cells in absence of CPT; DT40 Tdp1-/- hTDP1 cells, no CPT, ATP luminescence, 48 h; Potency, µM (series often up to 46.2 µM), actives largely listed as inhibitors; hit rate 15% among 420,000; note: nearly all actives have a fitted effect of over 55% in size
#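 Cells were dispensed at 400 per well, compounds added by pin tool, plates incubated ≥48 hr at 37 °C, then CellTiter-Glo added for 30 min at room temperature before luminescence reading. Line: DT40 Tdp1-/- complemented with hTDP1; camptothecin omitted.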
# HT1080NT lethal: kills 2HG-producing HT-1080-NT fibrosarcoma cells; HT-1080-NT fibrosarcoma viability, CellTiter-Glo ATP luminescence, 48 h; Potency, µM (titrated, usually from 46.1 µM), actives largely listed as cytotoxic; hit rate 1.6% among 360,000; AID 686970;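 note: NT is the 2HG producing partner of a matched IDH1 knockdown line; nearly all actives have a fitted effect of over 55% in size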
#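 A 48-hour cytotoxicity screen used HT-1080-NT cells plated 2 hours before compound delivery. ATP-based CellTiter-Glo luminescence measured viability, normalized to DMSO and no-cell controls.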
# IL-1B inflam inh: blocks inflammasome-driven IL-1 beta release | THP-1 LPS/ATP IL-1B secretion, AlphaLISA, 16 h; active compounds read low | activity change, % at 57.5 µM | hit rate 4.7% among 360,000 | AID 743279; in the data active = activity change below about -50%; inconclusive = mostly about -30% to -49%
#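 THP-1 cells pretreated 1 hr with compounds (up to 57.5 uM final), then stimulated with LPS (250 ng/mL final) plus ATP (1.25 mM final); secreted IL-1B measured by AlphaLISA after 16 hr, decreased signal indicating inhibition.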
# HT1080 IDH1KD tx: kills HT-1080 cells with IDH1 knockdown; HT-1080 IDH1 knockdown viability, ATP luminescence, 48 h; Potency, µM (doses to about 46.1 µM), hits mostly cytotoxic; hit rate 2% among 360,000
#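 After a 2 h attachment period, IDH1KD HT-1080 cells took pin-transferred compound for 48 h at 37 °C; ATP-based luminescence after 10 min room-temperature reagent incubation reported viability.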
# DT40 TDP1 CPT: growth inhibition of DT40 Tdp1-/-;hTDP1 cells with camptothecin (screen for TDP1 inhibitors) | chicken DT40 Tdp1-/-;hTDP1 cells + 20 nM CPT, ATP luminescence, 48 h | Potency, µM (series often up to 46.2 µM), hits mostly inhibitors | hit rate 12% among 420,000 | AID 686979; note: nearly all actives have a fitted effect of over 55% in size
#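 Chicken DT40 Tdp1-/- cells stably complemented with human TDP1 were seeded at 400 cells/well in medium containing 20 nM camptothecin, exposed to pin-transferred compounds, and grown at 37 °C for at least 48 hr. Viability was read as ATP luminescence.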
# Numbers stand for hits; i = inactive; ? = inconclusive; nt = not tested or not shown; ! = not confirmed by another sample; [ ] = another dose, or the depositor's remark. Unless noted, calls come from the whole dose curve; as a rule, active = well fitted curve in the direction sought with a large enough effect; inconclusive = small, poorly fitted or top-dose-only effect, or another doubt; inactive = no such curve, though single readings can be large; an effect the other way counts as inactive or inconclusive.
SMILES,DT40 TDP1 no CPT,HT1080NT lethal,IL-1B inflam inh,HT1080 IDH1KD tx,DT40 TDP1 CPT
COc1ccc(N2C(=O)C3CC=C(Cl)CC3C2=O)cc1 (centres undefined),i,i,i,i,i
COCCCNC(=O)c1cccc2c(-c3cccc(C(N)=O)c3)coc12,13µM,i,i,i,?
O=C(Nc1ccccc1F)c1cc(S(=O)(=O)N2CCOCC2)cs1,i,i,i,i,i
COc1cc2c(Cc3c4c5c(cc(OC)c(OC)c5c5c(OC)c(OC)ccc35)CCN4C)c3c4c(cc(OC)c(OC)c4c2cc1OC)CCN3C,i,nt,nt,nt,i
COc1ccc(NC(=O)c2ccc(N3C(=O)C4CC=C(Cl)CC4C3=O)cc2)cc1 (centres undefined),29.1µM,i,i,i,i
O=C(c1ccc(OC2CCN(Cc3ccc(C(F)(F)F)cc3)CC2)cc1)N1CCCCC1,21µM,i,i,i,?
CC1=Nc2ccccc2/C1=C(/C)c1c(C)[nH]c2ccccc12,?,nt,nt,nt,i
COc1ccccc1NC(=O)CC1Sc2ccc(C(F)(F)F)cc2NC1=O (centres undefined),i,nt,nt,nt,i
Cc1csc(NC(=O)C2CC(=O)N(c3ccc4c(c3)OCCO4)C2)n1 (centres undefined),i,i[9.24 µM],i,i,i
N[C@H](C(=O)O)c1cc(O)cc(O)c1,i,nt,nt,nt,?
CC(C)NC(=O)NC(=O)COC(=O)c1c2c(nc3ccccc13)CCC2,13µM,?,?,25.9µM,9.2µM
CCCCn1nnnc1C(c1ccccc1)N1CCN(CC)CC1 (centres undefined),i,i,i,i,i
COc1ccc(C2c3c(ncn(CCN4CCOCC4)c3=N)Oc3ccc4ccccc4c32)cc1OC (centres undefined),?,?,-87,16µM!,?
CCOC(=O)c1sc2nc(CSc3ccccc3)nc(N3CCCN(C)CC3)c2c1C,?,i,?,i,26µM
COc1cc(-c2cc(C(=O)NCc3ccco3)c3ccccc3n2)cc(OC)c1OC,2.59µM,i,i,i,?
N=c1sccn1CC(=O)Nc1cccc(S(N)(=O)=O)c1,i,i,i,i,i
CCN(CC)C(=O)c1sc2c(c1C)c(=O)n(Cc1ccccc1)c(=O)n2Cc1c(C)cc(C)cc1C,20.6µM,nt,nt,nt,?
Cc1ccc(S(=O)(=O)n2cc(-c3ccccc3)c3ccccc32)cc1,2.3µM,?,i,?,3.7µM
NC(c1ccccc1)c1cccnc1 (centres undefined),i,i,i,i,i
CCOc1ccc(C(=O)Nc2ccc(C(=O)N3CCOCC3)cc2)c(OCC)c1,13µM,i,i,i,?
Cc1cc(C)cc(NC(=O)N2CCN(S(C)(=O)=O)CC2)c1,i,i,i,?,i
Cc1cccc(C)c1OCc1cc(C(=O)NCC2CCCCC2)no1,i,i,i,i,i
Cc1nn(CC(=O)N2CCN(c3ccccn3)CC2)c(=O)c2cc3sccc3n12,i,i,i,i,i
Cc1ccc2nc(N3C(=O)C(O)=C(C(=O)c4ccc(C)o4)C3c3ccco3)sc2c1 (centres undefined),i,i,i,i,i
CC1CCN(CC2CCN(C(=O)NCc3ccc(F)cc3)CC2)CC1,i,nt,nt,nt,i
SMILES,DT40 TDP1 no CPT,HT1080NT lethal,IL-1B inflam inh,HT1080 IDH1KD tx,DT40 TDP1 CPT
Cc1ccccc1OCCNC(=O)/C=C/c1ccc([N+](=O)[O-])cc1,?,i,-70,i,i
Cc1ccccc1NC(=O)c1nc(S(=O)(=O)Cc2ccccc2F)ncc1Cl,5.01µM,nt,nt,nt,1.26µM
CC(C)(C)CC(C)(C)c1ccc(O)c(-n2nc3ccccc3n2)c1,i,nt,nt,nt,i
COc1ccc(C(=O)Nc2ccc(N3CCN(C(=O)C(C)C)CC3)cc2)cc1[N+](=O)[O-],11.6µM,i,i,i,?
Cc1sc2nc(CSCC(=O)N(C)CC(=O)Nc3ccc(F)cc3)[nH]c(=O)c2c1C,?,i,i,i,i
CC(=O)Nc1ccccc1NC(=O)C/C(C)=N/NC(=O)C(=O)N1CCCCC1,i,i,i,i,i
CCN1CCN(Cc2ccc(NC(=O)c3ccc(C)c(NC(=O)c4cccc5[nH]ccc45)c3)cc2C(F)(F)F)CC1,13µM,?,-98,?,12µM
CC(C)C(C(=O)NC1CCCC1)N(CC1CCCO1)C(=O)CNS(=O)(=O)c1ccc(F)cc1 (centres undefined),i,i,i,i,i
O=C(O)c1ccc(NCCc2ccc(Cl)cc2)c([N+](=O)[O-])c1,i,i,i,i,i
c1ccc(-c2ccccc2OCCCCN2CCCCC2)cc1,16µM,?,-63,?,?

# Screening data: PubChem BioAssay, National Center for Advancing Translational Sciences (NCATS)
